Data: PubChem BioAssay AID1210 (NMMLSC, 2008)
Activity calls are given as the source filed them.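 The calls were made as follows: active = blocks over 70% of labeled estradiol binding at 10 µM, or over a set limit at 100 nM; inactive = the rest.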

target: Estrogen receptor beta (Homo sapiens) (UniProt Q92731); test: displacement of fluorescent estrogen from ERbeta – cell-based, Cos7 ERbeta-GFP, flow cytometry, primary screen (AID 1210); conditions: fluorescent estrogen binding, at 10 µM, hits give high values;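 also: 0% = DMSO vehicle wells and 100% = complete loss of labeled estradiol signal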
Sequence (Q92731 whole entry, looked up): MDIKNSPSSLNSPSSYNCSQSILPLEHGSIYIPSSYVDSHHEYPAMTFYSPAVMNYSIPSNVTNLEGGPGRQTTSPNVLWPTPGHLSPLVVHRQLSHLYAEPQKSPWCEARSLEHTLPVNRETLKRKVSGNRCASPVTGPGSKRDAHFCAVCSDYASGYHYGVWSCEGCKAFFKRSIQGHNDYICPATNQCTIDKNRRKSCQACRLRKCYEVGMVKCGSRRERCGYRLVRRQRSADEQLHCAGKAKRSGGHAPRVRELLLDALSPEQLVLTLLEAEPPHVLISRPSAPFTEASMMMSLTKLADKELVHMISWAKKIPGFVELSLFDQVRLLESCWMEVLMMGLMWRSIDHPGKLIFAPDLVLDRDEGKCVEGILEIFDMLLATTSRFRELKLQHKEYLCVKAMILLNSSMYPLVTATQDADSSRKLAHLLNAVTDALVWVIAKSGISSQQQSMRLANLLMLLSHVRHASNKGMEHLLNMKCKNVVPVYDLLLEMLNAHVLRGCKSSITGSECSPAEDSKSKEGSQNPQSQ

inhibition, inactive:
Cc1nc2cc(-c3ccsc3-n3c(C)ccc3C)[nH]n2c(=O)c1Cl 47%
CCOC(=O)N1CCc2[nH]c3ccc(C)cc3c2C1 9%
CCOc1ccc(NS(=O)(=O)c2ccc3c(c2)[C@H]2C=CC[C@H]2[C@@H](c2ccc(C(=O)O)cc2)N3)cc1 52%
COc1ccc(Cn2c(=O)[nH]c3cc(C(=O)NCc4ccc5c(c4)OCO5)ccc3c2=O)cc1 35%
Cc1cc(C)c(C(=O)COc2cccnc2[N+](=O)[O-])cc1C 0%
CCOc1ccc(N=C2NC(=O)S/C2=C\c2ccc(OC)cc2)cc1 47%
O=c1oc2cc(O)ccc2c2c1CCC2 8%
CCOC(=O)COc1cc2oc(=O)c3c(c2cc1CC)CCCC3 23%
O=c1oc2cc(O)ccc2c2c1CCCC2 12%
COc1cc(-c2nc3ccc4ccccc4c3c3c2CCC3)cc(OC)c1O 64%
COc1ccc2c(c1)C1OCCC1C(c1ccco1)N2 (stereo unspecified) 39%
Cc1oc2ccc(OCC#N)cc2c1C(=O)OC(C)C 14%
CCCSc1nc(C)c(-c2csc(C(C#N)=C3CCCC3)n2)cc1C#N 37%
Cc1nnc(N/N=C/c2ccc(O)c([N+](=O)[O-])c2)[nH]c1=O 7%
CC1CCC2(C)c3[nH]c4ccccc4c3CCN2C1=O (stereo unspecified) 7%
COc1ccc(NS(=O)(=O)c2ccc3c(c2)[C@H]2C=CC[C@H]2[C@@H](c2cccc(OC)c2OC)N3)cc1 1%
O=C(C1c2ccccc2C(=O)N2CCc3ccccc3C12)N1CCN(Cc2ccccc2)CC1 (stereo unspecified) 29%
Nc1ccc2nn(-c3cccc4ccccc34)nc2c1 28%
COc1cccc([C@@H]2Oc3ccc(OC)cc3C(=O)[C@H]2O)c1 32%
COc1ccc(-n2cc3c(c(C#N)c2=N)CC(C)(C)CC3=O)cc1 18%
CCOC(=O)c1ccc2c(c1)C1C=CCC1C(c1cccc([N+](=O)[O-])c1)N2 (stereo unspecified) 6%
